# According to the supplement of paper PMC11417369:
# ± gives the standard deviation of the averaged measurements. Whole data set: some 25,000 sequences, median “ln(normalized median fluorescence intensity)” near 7.9, cut for the highest 2% near 11. For the sample, the highest values were picked, then their nearest neighbours and some sequences at random.
# System: PfAP2-I AP2 domain 3 (GST-tagged)
# Assay: gcPBM binding intensity (ln(normalized median fluorescence intensity)); higher = stronger DNA binding
# In short: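 Binding of GST-tagged P. falciparum DNA-binding domains, expressed in E. coli and used at about 25 μg on average, was carried out for 1 h in 1× PBS containing 1% milk, 0.2 mg/ml BSA, 0.5% salmon testes DNA and 0.03% Triton X-100. The target was an Agilent 4 × 180k array of primer-extended double-stranded 36-bp intergenic genomic probes plus negative controls, read with Alexa488 anti-GST antibody at 488 nm. Binding intensity is the highest Masliner-normalised natural-log median intensity across replicate spots of either probe orientation.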
row,Sequence,gcPBM binding intensity (ln)
1,TCTATTAATTAATATACACACATTATATATATATAT [CACACA_site8815],9.375 ± 0.049
2,TTATATAAAGAATGTACACACAGAAATGCACCCACA [CACACA_site2282],11 ± 0.57
3,TGATATAAAATTAAAGTGCAAAAAAAAAATAAAAAA,10.06 ± 0.078
4,ATAATATTTTATATAGTGCATTTGCTCATTATATAT [GTGCAC_site9528],9.85 ± 0.45
5,TATAATATATTCATGTGTACATATATTTCGAACATA [XGTACX_site1754],8.01 ± 0.2
6,TTTGTGTATATAACAGTGCAATATTATAAATATAAA [GTGCAC_site9750],10.5 ± 0.51
7,AATATTCAATATAAAGTGCATTATTGTGCCCCTAAT,11.3 ± 0.64
8,ATGTTACACCGACACACACACATAAAAAAACAAAAA [CACACA_site5750],8.15 ± 0.34
9,CAATATATTATATGGGTGCAAACCACATATAAATAA,10.1 ± 0.33
10,ACTACATAATACTATTCACACATTTTTTTTTTTTTT [CACACA_site5794],7.83 ± 0.58
11,ATTTTATTTTATTAAGTGCAAAAAAAAAAAAAGAAA,10.2 ± 0.32
12,AATGACATTCTTACACGTACAAAATAAAAAATAAAA [XGTACX_site6932],7.89 ± 0.59
13,ATACTTTTAATATGCACATGCAAATATGAAATATCG [TGCATGCA_site603],9.22 ± 0.39
14,TACATATTTAAATACTGTACTCAAAAGAATTGTGCA [XGTACX_site2250],8.11 ± 0.11
15,TATTACAAATATGGCACACATATATATATATATATT [CACACA_site3268],8.69 ± 0.2
16,TATAAGTAGATAAGGGTGCACAATATAAATATATAG,11.55 ± 0.021
17,ACATACTCAAATAGCACACACATAAATAAAAATGTA [CACACA_site3864],8.42 ± 0.099
18,ATATATATATATATTTGTACATAATATATATATGCA [XGTACX_site1795],9.28 ± 0.48
19,GGTTACATTTTATTTTGTACATAAAAATTTTTATTT [XGTACX_site218],8.15 ± 0.53
20,ATAAATAATTATATATGTACACATTATGAATGGATA [XGTACX_site8336],7.78 ± 0.4
21,TATAAATTTATACCAGTGCATTTTGAAATATATATA,9.47 ± 0.057
22,TTAATTAATTTTTCAGTGCAAATAAAAAATATTTAA,10.4 ± 0.64
23,AAAATTATGCAGTAGGTGCAATACCCTCGGCTTTTT [GTGCAC_site9556],11.1 ± 0.64
24,ATAGATATACATATCACACATATATATATATATATA [CACACA_site4985],9.19 ± 0.65

row,Sequence,gcPBM binding intensity (ln)
1,ATGTCTATAATAAGAACACACATATATTTAATTTAA [CACACA_site7394],7.64 ± 0.44
2,TATTTCACTTTTTGTCTGCACTAAAATTTTATGGTA,9.46 ± 0.32
3,TATATATATATATATGTGCACATATTTATATGTTTT,9.85 ± 0.22
4,AAAATATATACACAAACATGCATATAATAAATAAAT [TGCATGCA_site711],7.98 ± 0.83
5,ATTTATTTGAAGAATTGTACTAAATTATATAGCGGT [XGTACX_site4998],7.94 ± 0.49
6,AATGTACGTTTTATAACACACACACTAATAAAAAAA [CACACA_site9286],8.23 ± 0.36
7,TTATTTTTGTTCATAGTGCATAGAATTTATACATAT,9.91 ± 0.33
8,TACATCATCTATAAGGTGCATTTTAGTTCTATTAAA,10.3 ± 0.58
9,ATATACATTCTATATACATGCATACTTCATTTTGTG [TGCATGCA_site966],8.03 ± 0.85
10,CATCATCTTTTAAAGGTGCATAATAATATTGTTAAT,11.4 ± 0.69
11,TATATCTATTTCAAATGTACTTATATGATTCTTATA [XGTACX_site6277],7.67 ± 0.2
12,TTTTTTTTTTTTTTTACACACTGCATACAAGAAAAA [CACACA_site5642],8.54 ± 0.66
13,TTTTTTTTTTTTTTGTGTACATATAATGCACATTAT [XGTACX_site6505],11.1 ± 0.93
14,TAATAAAATATGTACGTGCACATAATTATACTAAAA,10.3 ± 0.18
15,ATATAATTAAAAACATGTACATATATATATATATAT [XGTACX_site2882],9.27 ± 0.2
16,ATATATATATTTATAGTGCATTTATATTAAAATATC [GTGCAC_site9818],10.54 ± 0.021
17,TTTTACAAAATAAAAATATAGAATACGGTAAATTAT [GTGCAC_negctrl_site40],7.87 ± 0.73
18,ACAAAAAAAAACGTGGTGCATTAATAATATTGTATA [GTGCAC_site9469],11.7 ± 0.3
19,TATGAACTTTTGGGGGTGCCTTAAAATGTATATTCT,11.2 ± 0.53
20,TTGTATTAAAATCAAGTGCATATAATTTAAGTTCAT [GTGCAC_site9495],9.54 ± 0.042
21,TAAATATAAAAATGCACACACACAAAAAAAAAAAAA [CACACA_site895],8.88 ± 0.085
22,TATGGTTTTAAAAAATGTACGCAAGTGCGTTAATTT [XGTACX_site3945],11.2 ± 0.93
23,AATCATTTATTGATGGTGCAATATACCATCTAATGA [GTGCAC_site9440],11.4 ± 0.76
24,CTATTTAAAATATGAACACACATTATTTGTTTTAGA [CACACA_site2713],7.42 ± 0.43
